The source made the active and inactive calls.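 Rule for the calls, unless noted: active = NADPH fluorescence slope more negative than the mean of all samples by about 3 SD, 99.7% confidence; inactive = the rest.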

Experiment [1] can be described thus: inhibitors of TNFa-induced NFkB p65 translocation, primary screen, imaging, HUVEC, MLSMR starter and 10KST1 sets (AID 438;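 active = inhibition above 20% together with a positive visual image hit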;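 note: compound added about 3h40 before a 20 min TNFalpha stimulation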;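 for inhibition: signal is the nuclear over cytoplasmic p65 intensity ratio per well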). The following applies: HUVEC TNFa-induced p65 nuclear translocation; cell count: measured here: nuclei count (cytotoxicity indicator), at 2.08 µM; inhibition: at 2 µM, stronger effect = higher value, 0% TNFa-plus-vehicle, 100% no-TNFa wells.
Experiment [2] in a line: reduction of polyQ htt aggregates in cells – imaging, exon1htt(103Q)mCFP cells, high-content imaging, primary screen (AID 483;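 active = visual image review flags a hit and inhibition of aggregation exceeds 20%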;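 note: compound exposure lasted 3 days before fixation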;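 for nuclei count: percent of the per-plate median nuclei count of sample wells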). The settings on record: exon1htt(103Q)mCFP cell line, aggregate imaging, at 2 µM; inhibition of aggregation: stronger effect = higher value; nuclei count: measured here: cell count, toxicity.
Experiment [3] can be described thus: endothelial E-selectin expression blockers – imaging, HUVEC, immunofluorescence, MLSMR starter and 10KST1 sets, primary screen (AID 487;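 active = visually confirmed hit in the image check and inhibition above 20%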;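 for inhibition: signal is fraction of cell area covered by stained E-selectin grains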;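 for nuclei count: 100% = median nuclei count of all wells on the same plate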). The settings on record: HUVEC TNFalpha-induced E-selectin immunofluorescence imaging, at 2 µM; inhibition: stronger effect = higher value; nuclei count: measured here: cell number, toxicity.
Experiment [4] concerns the target Voltage-gated potassium channel subunit beta-2 (Rattus norvegicus) (UniProt P62483). The experiment is described as follows: inhibitors of rat Kvbeta2 reductase activity – biochemical, NADPH fluorescence, primary screen (AID 622;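 active = fluorescence slope higher than the sample average by over 3 SD, cut at about -0.22 in these data, passing the limit was not always enough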;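 note: slope of raw intensity against log time taken from 70 to 1610 s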). The following applies: recombinant KvBeta, 4-cyanobenzaldehyde reduction, at 10 µM, stronger effect = higher value.
Experiment [5] shares this target. The experiment is described as follows: enhancers of rat Kvbeta2 NADPH turnover – biochemical, NADPH fluorescence, primary screen (AID 623).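 Note: fluorescence intensity change per second fitted from 20 to 320 s.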 The settings on record: Recombinant KvBeta, NADPH fluorescence decrease slope, 10 min; at 10 µM; stronger effect = lower value.
For experiment [6], the target named is Alpha-2C adrenergic receptor (Homo sapiens) (UniProt P18825). The experiment in a line: compounds altering alpha2C-coupled GIRK flux – cell-based, HEK293 alpha2C/GIRK1/2, thallium flux, primary screen (AID 624;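 active = fluorescence slope after compound addition differing from the mean of all screened samples at 99.7% confidence, in either direction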;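 note: slope of fluorescence ratio to pre-addition baseline per second over 15 to 24 s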). The following applies: thallium flux BTC fluorescence, at 10 µM, actives lie on both sides.
A short description of experiment [7]: blockers of RIG-like receptor reporter activation – cell-based, Sendai virus stimulus, luciferase, 10K MLSCN set, TLR/RLR signaling modifier project, primary screen (AID 602276;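 active = inhibition at or above 50% at 10 µM; inactive = inhibition below 50%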;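 note: firefly luciferase from ISG56 promoter only with Renilla not read in this screen; 0% = Sendai virus plus DMSO and 100% = medium plus DMSO without virus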). The following applies: HEK293 RL24 IRF3 luciferase reporter, at 10 µM, stronger effect = higher value. For orientation: In a reporter assay the amount or activity of a reporter protein is the signal.

The nature of experiment [8]: TLR3 IRF3 reporter activation blockers – cell-based, poly I:C stimulus, luciferase, 10K MLSCN set, primary screen (AID 602277;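 active = inhibition of the reporter signal at or above 50%; inactive = inhibition below 50%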). The following applies: HEK293-TLR3 RL24 IRF3 luciferase reporter, at 10 µM, stronger effect = higher value.

Sequence of Alpha-2C adrenergic receptor (Homo sapiens) (P18825 whole entry, looked up): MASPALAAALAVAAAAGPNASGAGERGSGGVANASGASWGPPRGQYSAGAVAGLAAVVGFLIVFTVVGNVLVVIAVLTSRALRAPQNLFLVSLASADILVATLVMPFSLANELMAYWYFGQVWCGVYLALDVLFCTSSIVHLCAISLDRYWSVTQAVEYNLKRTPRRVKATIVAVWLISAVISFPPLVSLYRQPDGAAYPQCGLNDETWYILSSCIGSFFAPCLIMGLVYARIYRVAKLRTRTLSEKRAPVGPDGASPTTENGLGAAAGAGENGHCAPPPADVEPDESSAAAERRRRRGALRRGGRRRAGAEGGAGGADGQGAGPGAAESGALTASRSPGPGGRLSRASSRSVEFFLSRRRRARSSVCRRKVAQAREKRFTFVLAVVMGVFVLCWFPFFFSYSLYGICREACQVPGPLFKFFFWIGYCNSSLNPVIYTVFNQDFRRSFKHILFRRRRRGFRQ
Sequence of Voltage-gated potassium channel subunit beta-2 (Rattus norvegicus) (P62483 whole entry, looked up): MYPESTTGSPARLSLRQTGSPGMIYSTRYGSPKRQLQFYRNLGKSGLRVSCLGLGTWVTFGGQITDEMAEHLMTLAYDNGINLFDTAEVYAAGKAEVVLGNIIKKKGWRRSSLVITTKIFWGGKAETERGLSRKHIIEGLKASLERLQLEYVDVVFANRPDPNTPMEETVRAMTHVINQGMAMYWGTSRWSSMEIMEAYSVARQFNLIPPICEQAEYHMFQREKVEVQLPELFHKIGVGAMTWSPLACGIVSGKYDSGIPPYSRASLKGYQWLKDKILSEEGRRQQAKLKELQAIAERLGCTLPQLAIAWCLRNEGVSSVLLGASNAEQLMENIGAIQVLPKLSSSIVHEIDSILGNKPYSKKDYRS

In the case of `O=C(OCn1nnc2ccccc2c1=O)c1cc2ccccc2o1`, in experiment [1], the cell count was determined as 544. The inhibition – broadly, the drop in the measured response relative to a control, in per cent – is -3.9% (inactive) in experiment [1], -10.4% (inactive) in experiment [3], -2.91% (inactive) in experiment [7] and 27.7% (inactive) in experiment [8]. The inhibition of aggregation in experiment [2] was 19.5% (inactive). Moreover, the values for the nuclei count in experiment [2] and in experiment [3] were 76.7% and 90.4%, respectively. In experiment [4], the fluorescence slope is -0.447 (inactive). The NADPH fluorescence slope in experiment [5] is -3.1e-05 (inactive). Besides, in experiment [6], the slope was 0.00552 (inactive).

With `CC1CCN(C(=O)CSc2nc3c(cnn3-c3ccccc3)c(=O)[nH]2)CC1`, the cell count in experiment [1] is 472. For the same molecule, the inhibition in experiment [1] was 2.3% (inactive); in experiment [3], 14.9% (inactive); in experiment [7] it was 10.9% (inactive); in experiment [8], 28.1% (inactive). Also, the inhibition of aggregation in experiment [2] is -5.6% (inactive). The values for the nuclei count in experiment [2] and in experiment [3] were 102% and 79.5%, respectively. The fluorescence slope in experiment [4] is -0.582 (inactive). Moreover, the NADPH fluorescence slope in experiment [5] is -2.5e-05 (inactive). Further, the slope in experiment [6] is 0.00596 (inactive).

Regarding `COCCn1c(C23CC4CC(CC(C4)C2)C3)n[nH]c1=S`, the cell count in experiment [1] worked out at 866. The inhibition is 3.6% (inactive) in experiment [1], -91.1% (inactive) in experiment [3], 14.6% (inactive) in experiment [7] and 42.9% (inactive) in experiment [8]. In experiment [2], the inhibition of aggregation is -13.1% (inactive). In addition, the nuclei count in experiment [2] is 106%; in experiment [3], 129%. Besides, the fluorescence slope in experiment [4] is -0.44 (inactive). Further, in experiment [5], the NADPH fluorescence slope was -2.3e-05 (inactive). In addition, the slope in experiment [6] was 0.00347 (inactive).

Regarding `CCOC(=O)C(NCc1ccccc1OC)(NC(C)=O)C(F)(F)F` (centres undefined), the cell count in experiment [1] was found to be 279. Also, the inhibition is -1.5% (inactive) in experiment [1], -72.8% (inactive) in experiment [3], 5.22% (inactive) in experiment [7] and 4.4% (inactive) in experiment [8]. Besides, the inhibition of aggregation in experiment [2] was 14.4% (inactive). Also, the nuclei count is 97.8% in experiment [2] and 125% in experiment [3]. The fluorescence slope in experiment [4] was -0.616 (inactive). For the same molecule, in experiment [5], the NADPH fluorescence slope was -5.3e-06 (inactive). In addition, the slope in experiment [6] is 0.00702 (inactive).

With `O=C(NCc1cccnc1)c1ccccn1`, in experiment [1], the cell count was found to be 354. Also, the inhibition in experiment [1] is -11% (inactive); in experiment [3] it was -18.1% (inactive); in experiment [7] it was 3.99% (inactive); in experiment [8], -3.56% (inactive). In experiment [2], the inhibition of aggregation is -7.8% (inactive). In addition, the nuclei count in experiment [2] came out at 113%; in experiment [3], 108%. The fluorescence slope in experiment [4] is -0.466 (inactive). For the same molecule, the NADPH fluorescence slope in experiment [5] was -4.5e-06 (inactive). Further, in experiment [6], the slope is 0.00661 (inactive).

Turning to `Cc1ccc(Nc2nc(CSc3nnc(-c4cccs4)o3)cs2)cc1`, the cell count in experiment [1] is 444. The inhibition in experiment [1] is -0.2% (inactive); in experiment [3], 16.3% (inactive); in experiment [7], -22% (inactive); in experiment [8], -60.6% (inactive). Also, in experiment [2], the inhibition of aggregation is 31.6% (inactive). Further, the nuclei count in experiment [2] came to 110%; in experiment [3] it was 113%. In addition, the fluorescence slope in experiment [4] was -0.408 (inactive). Besides, the NADPH fluorescence slope in experiment [5] was -1.4e-05 (inactive). For the same molecule, the slope in experiment [6] is 0.00487 (inactive).

For `O=C(NCC1COc2ccccc2O1)c1ccccc1` (centres undefined), the cell count in experiment [1] came out at 279. Moreover, the inhibition is -1.7% (inactive) in experiment [1], 7.4% (inactive) in experiment [3], -21% (inactive) in experiment [7] and -82.8% (inactive) in experiment [8]. In addition, in experiment [2], the inhibition of aggregation was -0.5% (inactive). Also, the nuclei count in experiment [2] is 104%; in experiment [3] it was 90.3%. Besides, in experiment [4], the fluorescence slope was -0.62 (inactive). For the same molecule, the NADPH fluorescence slope in experiment [5] was 3.5e-06 (inactive). For the same molecule, the slope in experiment [6] is 0.00453 (inactive).

With `CC(C)Cc1nnc(NS(=O)(=O)c2ccc(Cl)cc2)s1`, the cell count in experiment [1] stood at 652. In addition, the inhibition is 5.4% (inactive) in experiment [1], -21.2% (inactive) in experiment [3], 12.6% (inactive) in experiment [7] and 27.6% (inactive) in experiment [8]. The inhibition of aggregation in experiment [2] was -9.3% (inactive). The nuclei count in experiment [2] and in experiment [3] was 112% in each case. The fluorescence slope in experiment [4] was -0.541 (inactive). Besides, the NADPH fluorescence slope in experiment [5] is 4.8e-06 (inactive). Further, the slope in experiment [6] is 0.0081 (inactive).

On to `CC(C)CC(=O)Nc1ccccc1-c1nnn(CC(=O)N2CCOCC2)n1`, for which the cell count in experiment [1] stood at 739. The inhibition in experiment [1] is -6.7% (inactive); in experiment [3], 25.9% (inactive); in experiment [7], 7.19% (inactive); in experiment [8], 13.9% (inactive). For the same molecule, the inhibition of aggregation in experiment [2] was 1.9% (inactive). For the same molecule, the results for the nuclei count in experiment [2] and in experiment [3] were 112% and 106%, respectively. Besides, in experiment [4], the fluorescence slope is -0.497 (inactive). In addition, the NADPH fluorescence slope in experiment [5] was -6.6e-05 (inactive). For the same molecule, the slope in experiment [6] was 0.00487 (inactive).

Take `Cc1cc(NCCN2CCCCC2)n2c(nc3ccccc32)c1C#N`: in experiment [1], the cell count is 624. Besides, the inhibition was -10.5% (inactive) in experiment [1], -2% (inactive) in experiment [3], 10.4% (inactive) in experiment [7] and 21.6% (inactive) in experiment [8]. Further, the inhibition of aggregation in experiment [2] was -3.2% (inactive). The nuclei count was 61.6% in experiment [2] and 134% in experiment [3]. For the same molecule, the fluorescence slope in experiment [4] is -0.526 (inactive). The NADPH fluorescence slope in experiment [5] is -4.4e-05 (inactive). For the same molecule, in experiment [6], the slope is 0.0039 (inactive).

Regarding `O=S(=O)(c1ccc(S(=O)(=O)N2CCN3CCCC3C2)cc1)N1CCCC1` (centres undefined), the cell count in experiment [1] was 575. Moreover, the inhibition in experiment [1] is -5.3% (inactive); in experiment [3], 34.6% (inactive); in experiment [7], 6.16% (inactive); in experiment [8], 28.2% (inactive). The inhibition of aggregation in experiment [2] was 31.8% (inactive). Moreover, the nuclei count in experiment [2] is 49.8%; in experiment [3] it was 85%. In experiment [4], the fluorescence slope is -0.359 (inactive). In addition, the NADPH fluorescence slope in experiment [5] was -3.4e-05 (inactive). Also, the slope in experiment [6] is 0.00601 (inactive).

In the case of `CCN1CCN(c2ncnc3c2oc2nc(C)c4c(c23)CC(C)(C)OC4)CC1`, the cell count in experiment [1] turned out to be 476. The inhibition in experiment [1] was -2.9% (inactive); in experiment [3] it was -35.5% (inactive); in experiment [7], -6.53% (inactive); in experiment [8], 30.5% (inactive). Further, the inhibition of aggregation in experiment [2] was 0.7% (inactive). Also, the nuclei count in experiment [2] is 102%; in experiment [3] it was 116%. In addition, the fluorescence slope in experiment [4] is -0.472 (inactive). Besides, the NADPH fluorescence slope in experiment [5] was -2.5e-05 (inactive). In experiment [6], the slope is 0.00388 (inactive).

As to `CCOC(=O)C1=C(C)NC2=C(C(=O)CC(C)(C)C2)C1c1ccc(N(C)C)cc1` (centres undefined), in experiment [1], the cell count was determined as 368. Also, the inhibition was -7.9% (inactive) in experiment [1], -27.4% (inactive) in experiment [3], -2.32% (inactive) in experiment [7] and 2.28% (inactive) in experiment [8]. Moreover, the inhibition of aggregation in experiment [2] is 26.1% (inactive). Also, the nuclei count was 104% in experiment [2] and 116% in experiment [3]. Further, the fluorescence slope in experiment [4] was -0.491 (inactive). Moreover, the NADPH fluorescence slope in experiment [5] was -8.1e-05 (inactive). Further, the slope in experiment [6] was 0.00676 (inactive).

For `O=C(Nc1ccc(Cl)cn1)c1cccnc1`, the cell count in experiment [1] worked out at 340. For the same molecule, the inhibition is -8% (inactive) in experiment [1], -1.5% (inactive) in experiment [3], -14% (inactive) in experiment [7] and -34.8% (inactive) in experiment [8]. In addition, the inhibition of aggregation in experiment [2] is 2.7% (inactive). Besides, the results for the nuclei count in experiment [2] and in experiment [3] were 107% and 102%, respectively. Also, the fluorescence slope in experiment [4] is -0.473 (inactive). For the same molecule, in experiment [5], the NADPH fluorescence slope is 1.1e-05 (inactive). Also, the slope in experiment [6] is 0.00527 (inactive).

The values above are taken from PubChem BioAssay.
